HCV inh = HCV inhibition | Huh7.5.1 HCVcc-Cre infection, luciferase reporter, 44 h | Potency, µM (doses to about 41.8 µM), for the others: at the highest dose activity change, negative = inhibition, actives largely listed as inhibitors | AID 651820 | actives 3.4% (n = 340,000); active means well fitted inhibition curve with a large enough effect; inconclusive means small, poorly fitted or top-dose-only effect, or another doubt; inactive means no such curve, though single readings can be large or run the other way
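Luciferase read-out (15 sec integration) after a 15 min room-temperature substrate step quantifies HCVcc-Cre infection. Cells, 1,000 per well, had compound added 4 h post-plating, then virus at ~0.5 moi, and were cultured 44 h.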
MARV entry inh = blocks Marburg virus binding to or entry into cells; Marburg virus pseudotyped entry inhibition, cell reporter; Potency, µM (doses to about 37.8 µM), for the others: at the highest dose activity change, negative = inhibition, usual class: inhibitors; actives 1.8% (n = 300,000); AID 540276; calls by dose curve; tested in HEK293 cells
LASV entry inh = Lassa virus entry inhibition. AID 540256. Lassa virus pseudotype entry inhibition, cell reporter. Potency, µM (titrated, usually from 37.9 µM), without a hit: at the highest dose activity change, negative = inhibition, hits mostly inhibitors. actives 1.2% (n = 300,000); calls by dose curve; tested in HEK293 cells; further: nearly all actives have a fitted effect of over 50% in size
FMDV antiviral = blocks foot and mouth disease virus; FMDV antiviral cell-based qHTS; Potency, µM (highest dose often 57.9 µM), for inactives: top-dose activity change, negative = inhibition, usual class: inhibitors; actives 1.2% (n = 410,000); calls by dose curve; tested in HEK293T cells; further: read-out not given here; nearly all actives have a fitted effect of over 45% in size
VACV Venus inh = inhibitors of vaccinia virus (Venus reporter); Vaccinia virus Venus reporter expression, fluorescence; Potency, µM (series often up to 36.5 µM), for the others: at the highest dose activity change, negative = inhibition, actives largely listed as inhibitors; actives 0.46% (n = 330,000); AID 720580; calls by dose curve; tested in A549 cells; further: nearly all actives have a fitted effect of over 30% in size
Vaccinia mCherry = vaccinia inhibition (mCherry reporter); Vaccinia virus mCherry reporter infection, fluorescence; Potency, µM (series often up to 36.5 µM), without a hit: top-dose activity change, negative = inhibition, actives largely listed as inhibitors; actives 0.63% (n = 310,000); AID 720579; calls by dose curve; tested in A549 cells; further: nearly all actives have a fitted effect of over 35% in size
The depositor's hits bear a star; i = inactive; ? = inconclusive; nt = not tested or not shown; ! = not active in a repeat; [ ] = remark or other dose. In the library only some 5.3% were active in any assay of this set; here they are far more common. On the % scale 0 is the no-effect control and ±100 the full control effect; potency means the concentration at half of the fitted maximal effect.

SMILES | HCV inh | MARV entry inh | LASV entry inh | FMDV antiviral | VACV Venus inh | Vaccinia mCherry
Clc1ccc(COC(Cn2ccnc2)c2ccc(Cl)cc2Cl)cc1 (stereo not given) | ? | -39.8% | -28.6% | 31.6µM*! | ? | -10.3%
O=C(COc1ccc([N+](=O)[O-])cc1)N1CCN(c2nnc(-c3ccccc3)c3ccccc23)CC1 | 12.6µM* | nt | nt | ? | nt | nt
Cn1nnnc1Sc1ncnc2scc(-c3ccc(Cl)cc3)c12 | nt | nt | nt | 20µM* | nt | nt
Cc1cccc2cc(CN(CC3CCCO3)C(=O)C3CC3)c(N(C)C)nc12 (stereo not given) | nt | nt | nt | -2.1% | 2.1% | -10.5%
COc1ccc(CN(C(=O)c2cccs2)C(C(=O)NC2CCCCC2)c2ccc3ncccc3c2)cc1 (stereo not given) | -7.5% | 2.3% | -2.6% | -13.4% | -0.3% | -6.1%
Cc1ncc(CO)c2c1Oc1nc(-c3ccccc3Cl)nc(SCc3ccccc3F)c1C2 | nt | nt | 3.2%[46.1 µM] | ? | ? | ?
Cn1nnnc1Sc1ncnc2scc(-c3cccc(Br)c3)c12 | nt | nt | nt | -95.8% | nt | nt
Cc1[nH][nH]c(=O)c1C(c1c(C)[nH][nH]c1=O)c1cn(Cc2ccc(F)cc2)c2ccccc12 | -6.6% | -20.4% | -29.1% | ? | -16.0% | -1.0%
CC(C)c1c(C(=O)NCC(C)(C)N2CCOCC2)cnn1-c1nccc(-c2cccs2)n1 | nt | nt | nt | -1.3% | -13.7% | -25.7%
CC(=O)OC1CC(OC2C(O)CC(OC3C(O)CC(OC4CCC5(C)C(CCC6C5CC(O)C5(C)C(C7=CC(=O)OC7)CCC65O)C4)OC3C)OC2C)OC(C)C1OC1OC(CO)C(O)C(O)C1O (stereo not given) | 0.562µM* | nt | nt | ? | 0.891µM* | 2.51µM*
CN1CCN(c2ccc(NC(=O)Oc3ccccc3)cc2)CC1 | 18.3% | ? | 4.2% | 46.0% | -0.6% | -8.3%
CCOc1ccc(NC(=O)C2CC(=O)NC(=Nc3ccc(Cl)c(Cl)c3)S2)cc1 (stereo not given) | nt | -5.2%[46.1 µM] | ? | -2.8% | -4.2% | 3.3%
CCN1CCN(c2ccc(S(=O)(=O)N3CCCCC3)cc2NC(=O)/C=C/c2ccc(F)cc2)CC1 | ? | ? | -15.2%[46.1 µM] | 0.0% | -29.0% | -9.9%
COc1ccc(-c2csc3ncnc(N4CCN(S(=O)(=O)c5ccc(C)cc5)CC4)c23)cc1 | 11.2µM* | ? | -17.9% | -23.0% | -15.3% | ?
COC(=O)C1CCN(Cc2ccc3c(c2)CN(C(=O)c2cc(C)oc2C)CCO3)CC1 | nt | nt | nt | -7.0% | 0.6% | -5.7%
Cc1ccc(-c2ccc(SCC(=O)N3CCc4ccccc43)nn2)cc1 | 9.6% | nt | nt | nt | nt | nt
CCCCn1c(CN2CCN(c3cccc(Cl)c3)CC2)nc2c1c(=O)[nH]c(=O)n2C | ? | 1.3µM* | ? | -8.5% | -25.5% | -15.5%
O=C(CSc1n[nH]c(-c2ccccc2Cl)n1)N1CCN(c2ccccc2)CC1 | nt | nt | -4.4%[46.1 µM] | 35.5µM* | -2.8% | -7.2%
O=C1c2ccccc2NC(c2ccc(-c3cccc([N+](=O)[O-])c3)o2)N1O (stereo not given) | -21.0% | ? | ? | -13.2% | ? | 12.6µM*
CC(C)CN(C(=O)COC(=O)CCC(=O)c1ccc(F)cc1)c1c(N)n(Cc2ccccc2)c(=O)[nH]c1=O | 7.1% | 2.9% | -0.8% | 3.0% | -7.0% | i
Cc1ccccc1-c1nnc(SCC(=O)Nc2cccnc2Cl)o1 | 10.9% | ? | 2µM* | 44.0% | -12.0% | -16.0%
CNC(=O)[C@@H]1C[C@H](Sc2nc3ccccc3[nH]2)CN1Cc1cccc(C(F)(F)F)c1 | nt | nt | nt | -9.5% | -6.1% | -9.2%
O=C(NCc1ccc(F)cc1)c1ccc(S(=O)(=O)N2CCCC2)cc1 | nt | nt | nt | -5.7% | -6.9% | i
Cc1cc(Cl)ccc1OCC(=O)Nc1cccc(S(=O)(=O)N2CCCC2)c1 | 7.94µM* | nt | nt | -0.6% | nt | nt
O=C(NC1CCCC1)c1cnn2c1NC(=C1CC1)C=C2C(F)F | nt | nt | nt | nt | -29.6% | -21.8%
Cc1ccc(-n2nnnc2CNC(=O)c2ccc([N+](=O)[O-])o2)cc1C | 22.4µM* | ? | ? | -17.9% | ? | ?
Cc1cccc(NC(=O)CCN2CCN(c3ccccc3F)CC2)c1 | nt | nt | 0.3%[46.1 µM] | -16.3% | 3.9% | -12.1%
C/C(=N\Nc1nc(C)c(C)s1)c1ccc([N+](=O)[O-])cc1 | ? | ? | nt | 28.2µM* | ? | ?

Screening data as filed in PubChem.
